This passage reports inhibition results from ChEMBL document CHEMBL3433997, “St. Jude Leishmania screening dataset” (2016).

In general, inhibition refers to the relative decrease from the control value, in per cent.

SMILES strings stand for the structures.

What all share (type): functional
Assay [1] has as its target Solute carrier family 2, facilitated glucose transporter member 1 (Homo sapiens) (UniProt P11166). In words: ST_JUDE_LEISH: Cytotoxicity at 2uM final concentration against transgenic Leishmania Mexicana promastigotes LmGLUT1 that are glucose transport deficient and complemented with the human glucose transporter GLUT1. Activity is measured by DNA content using SYBR green in vitro.

Assay [2] has as its target Hexose transporter 1 (Plasmodium falciparum) (UniProt O97467). Kind of assay: ST_JUDE_LEISH: Cytotoxicity at 2uM final concentration against transgenic Leishmania Mexicana promastigotes LmPfHT that are glucose transport deficient and complemented with the Plasmodium falciparum hexose transporter. Activity is measured by DNA content using SYBR green in vitro.
Assay [3] deals with Glucose transporter (Leishmania mexicana) (UniProt O61059). Kind of assay: ST_JUDE_LEISH: Cytotoxicity at 2uM final concentration against transgenic Leishmania Mexicana promastigotes LmGT2 that are glucose transport deficient and complemented with the L. Mexicana glucose transporter 2. Activity is measured by DNA content using SYBR green in vitro.

Chain of Solute carrier family 2, facilitated glucose transporter member 1 (Homo sapiens) (P11166 whole entry): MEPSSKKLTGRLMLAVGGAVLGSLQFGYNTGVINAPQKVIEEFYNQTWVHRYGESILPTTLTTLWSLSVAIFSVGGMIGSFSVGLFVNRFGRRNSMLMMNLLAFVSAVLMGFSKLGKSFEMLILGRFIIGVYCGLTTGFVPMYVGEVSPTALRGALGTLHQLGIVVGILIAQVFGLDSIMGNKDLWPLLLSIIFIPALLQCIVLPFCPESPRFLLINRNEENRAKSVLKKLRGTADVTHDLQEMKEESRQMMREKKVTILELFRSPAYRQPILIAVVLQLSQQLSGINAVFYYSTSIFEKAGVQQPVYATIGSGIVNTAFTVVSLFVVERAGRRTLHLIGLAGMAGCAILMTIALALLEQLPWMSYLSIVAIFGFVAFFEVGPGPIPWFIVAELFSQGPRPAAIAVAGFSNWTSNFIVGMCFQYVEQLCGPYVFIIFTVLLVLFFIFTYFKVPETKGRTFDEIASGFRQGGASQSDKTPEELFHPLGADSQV

As to `COc1ccc(N2CCN(CCCCNC(=O)c3ccc(NC(=O)c4cc(C(F)(F)F)cc(C(F)(F)F)c4)cc3)CC2)c(OC)c1`, the inhibition in assay [1] amounted to 1.62%; in assay [2], 1.33%; in assay [3], 1.33%.
With `Cc1cc(NC(=O)Nc2ccc(Cl)cc2F)c2ccccc2n1`, the inhibition in assay [1] worked out at 3.45%; in assay [2] it was 4.56%; in assay [3] it was 1.56%.
On the same counts, the results for `O=C(NCc1cccc(C(F)(F)F)c1)c1ccc(-c2nc3cc(F)c(F)cc3[nH]2)cc1` are 1.11%, -2.13% and 4.61%.
On to `Ic1cc(Nc2ncnc3ccsc23)ccc1OCc1ccccc1`, for which the figures for the inhibition in assay [1], in assay [2] and in assay [3] were 0.8%, 0.85% and 0.81%, respectively.
